Each structure is given as a SMILES string. Values joined by “and” are separate entries in the source; they are usually repeats but may differ in a detail not shown here. Identical values can stand only once. This is part of a sample that, as a whole, favours compounds with a hit. Of some 83,000 tested, about 20% had one in any assay.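 A percent growth of 40 corresponds to 60% growth inhibition; 0 means no net growth; -100 means all cells died. Active threshold: below 10.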 Active and inactive are the calls of the source.

The subject of one experiment is MOLT-4 leukemia. Kind of experiment: NCI-60 one-dose screen, 48 h (100 = growth as untreated, 0 = no growth, -100 = all killed). As to conditions: 10 µM. On the procedure: Growth inhibition of the MOLT-4 human tumor cell line is measured as a screen for anti-cancer activity. Cells are grown in 96 well plates and exposed to the test compound for 48 hours. Compounds are tested at a single concentration, which is 10^-5 M for most compounds. The reported endpoint is percent growth (GI% or GIPRCNT), where numbers from 0 - 100% represent growth inhibition, and numbers from -100% - 0 represent cell death. For example, a value of 40 represents 60% growth inhibition. A value of 0 means no net growth occurred over the course of the experiment. A value of -40 indicates 40% of cells at the beginning of the experiment died by the end of the experiment. A value of -100 means all cells are dead at the end of the experiment.
NCI-60 Human Tumor Cell Lines Screen was performed using the standard one-dose NCI protocol, which is described in more detail at https://dtp.cancer.gov/discovery_development/nci-60/default.htm.
Compounds with GIPRCNT values below 10 were considered active. Activity score was based on GIPRCNT using the following formula: […]
Score is 0 for GIPRCNT values of 100 or above, 50 for GIPRCNT values of 0, and 100 for GIPRCNT values of -100.
With `O=C(/C=C/c1cccc(Oc2ccc(Cl)cc2)c1)c1ccccc1`, the growth was 62.6% (inactive).

The same experiment, now with this note: 10 µM unless noted.
`OB(O)c1ccsc1-c1nc2ccc3[nH]ncc3c2c2c1CCCC2`: the growth was 58.5% (inactive).

For `O=c1c2c([nH]c3ccccc13)CCCC2`, the growth is 83.4% (inactive) and 34.7% (inactive).

For the compound `Cc1c(C(=O)OCCCCOC(=O)c2c(C)n(C)c3scc[n+]23)[n+]2ccsc2n1C`, the growth is 94.9% (inactive).

On to `CCCCCCCC/C=C\CCCCCCCCOc1ccccc1CC(=O)NCC[N+]1(C)CCOCC1`, for which the growth is 83.7% (inactive).

For `CC12OC(CC(O)C1O)n1c3ccccc3c3c4c(c5c6ccccc6n2c5c31)C(=O)N(CCN1CCOCC1)C4=O` (stereo not given), the growth is 3.59% (active).

`c1ccc(Cc2cccc[n+]2C(c2ccccc2)c2ccccc2)cc1`: the growth was 59.3% (inactive).

`CCN1CCN(C(=O)[C@]23CC[C@@H](C)[C@H](C)[C@@H]2C2=CC[C@@H]4[C@@]5(C)CCC(=O)C(C)(C)[C@@H]5CC[C@@]4(C)[C@]2(C)CC3)CC1`: the growth is -15.9% (active).

Consider `COc1ccc(C2Nc3nc(SC)nc(N)c3N=C3c4ccccc4CCC32)cc1` (stereo not given), for which the growth was 69.7% (inactive).

With `CCCO/N=C/c1ccccn1`, the growth is 124% (inactive) and 102% (inactive).

`Nc1nc2ccccc2c2c(=O)c3ccc(Cl)cc3sc12`: the growth was 93.6% (inactive).

In the case of `CN1C(=O)N(C)C2(c3ccccc3)N(CC(=O)Nc3ccccc3O)C(=O)NC12c1ccccc1` (stereo not given), the growth was 102% (inactive).

As for `COc1cc(/C=C2\CCC/C(=C\c3cc(CN4CCCC4)c(O)c(OC)c3)C2=O)cc(CN2CCCC2)c1O`, the growth was 4.58% (active).

As for `Cc1ccc(-c2nc3nc(-c4ccccc4)nc(N4CCCNCC4)c3o2)cc1`, the growth is -68.1% (active).

Consider `O=S(=O)(O)c1ccc(N=Nc2ccc(N=Nc3cccc4ccccc34)c(S(=O)(=O)O)c2)cc1`, for which the growth is 108% (inactive).

On to `CS(=O)(=O)Nc1cc(-c2ccc3ncnc(Nc4ccc(F)c(Cl)c4)c3c2)cnc1Cl`, for which the growth is -19.9% (active).

As to `CN1CCCc2cc(/C=C3\SC(=S)N(C(Cc4ccc(O)cc4)C(=O)O)C3=O)ccc21` (stereo not given), the growth is 103% (inactive).

As for `COc1ccc(-c2cc(-c3cc(OC)c(OC)c(OC)c3)c(C#N)c(=O)n2CCCCC(=O)O)cc1`, the growth was 105% (inactive).

Take `CCOC(=O)c1cnn(CC(O)CC)c1NC(=O)NCc1ccccc1C(F)(F)F` (stereo not given): the growth was 87.2% (inactive).

For `CONC1=Nc2cc(NC(N)=NCc3ccccc3)c(N(C)C3CCCCC3)cc2OC1`, the growth was 54.2% (inactive).

For the compound `COc1nc(=O)n(C2C=CC(=O)O2)cc1F` (stereo not given), the growth was 33.5% (inactive).

Take `N=C(N)c1ccc(-c2ccc(-c3ccc(F)cc3)s2)nc1`: the growth is 26.3% (inactive).

`COc1cc(/C=C2/C=C(c3ccc(C(C)(C)C)cc3)N(CCc3ccc(S(N)(=O)=O)cc3)C2=O)cc(OC)c1OC`: the growth is 16.3% (inactive).

On to `COc1cccc(C2C(C#N)=C(N)Oc3cc(OCCCCCC[P+](c4ccccc4)(c4ccccc4)c4ccccc4)ccc32)c1` (stereo not given), for which the growth was -15.8% (active).

For `ON=C1CCCCCCCC1`, the growth is 101% (inactive) and 96.2% (inactive).

Consider `COc1ccc(/C(C)=C(\c2ccc(OCCN3CCOCC3)cc2)c2ccc(OC(=O)C3CCCCC3)cc2)cc1`, for which the growth is 117% (inactive).

In the case of `CCCN1C(=O)/C(=c2\sc3n(c2=O)C2C(NN=3)N(CC)C(=O)N2CC)c2ccccc21` (stereo not given), the growth is 19.1% (inactive).

As to `CCOC(=O)C(=CCC(C)C)C(=O)OCC`, the growth was 98.1% (inactive).

For `COc1ccc(C/C(C)=C(\c2ccc(O)cc2)c2ccc(OCCCN(C)C)cc2)cc1`, the growth is 68.8% (inactive).

Regarding `CCN(CC)CCOc1ccc(/C(=C(\Cl)c2ccccc2)c2ccccc2)cc1`, the growth was 36.8% (inactive) and 91.6% (inactive).

Regarding `COc1ccc(C/C(C)=C(/c2ccc(OCCN3CCCCCC3)cc2)c2ccc(OC(=O)c3ccccc3)cc2)cc1`, the growth is 77% (inactive).

Turning to `O=C1OCC2=C1C(c1cccc(C(F)(F)F)c1)c1cc3c(cc1N2CCO)CCC3` (stereo not given), the growth is 7.83% (active).

As to `O=C1C(=C(O)c2ccccc2)C(=O)c2ccccc21`, the growth is 116% (inactive).

Take `Nc1n[nH]c2cccc(C#Cc3cccc(NC(=O)c4ccc(N5CCOCC5)c(C(F)(F)F)c4)c3)c12`: the growth was 7.67% (active).

As to `Nc1ccc(S(=O)(=O)c2ccc(N)cc2)cc1`, the growth was 109% (inactive) and 108% (inactive).

On to `CC1=C2[C@@H](CC1)[C@]1(C)O[C@@](C(C)C)(C[C@H]1OC(=O)CO)[C@H]2OC(=O)C1CC1c1ccccc1` (stereo not given in full), for which the growth is 75.6% (inactive).

As for `COc1cc(C(=O)c2ccccc2C(=O)O)c(OC)c2c1CCCC2`, the growth is 86.3% (inactive) and 95.7% (inactive).

For `C=C1C(=O)O[C@H]2[C@H]1CC/C(COC(=O)NCc1ccc(Cn3c(=O)sn(CCCI)c3=O)cc1)=C\CC[C@@]1(C)O[C@@H]21`, the growth is 9.74% (active).

As for `N#CC1=C(N)Oc2c(sc3c(Br)cccc23)C1c1ccccn1` (stereo not given), the growth is 28.9% (inactive).

The experiment is the same for the next values; noted with them: 100 µM.
As for `O=C(/C=C/c1cccc(Oc2ccc(Cl)cc2)c1)c1ccccc1`, the growth was -2.97% (active).

Values taken from PubChem BioAssay (NCI).
